Experimental data as given in the OligoGym collection.

Molecular target: STAP2
Assay: pooled miR-30 sensor sort-seq; sequence = guide strand
Settings: shRNA
Also: reference of the scale not given here.

Row | Sequence | sensor-assay potency score (higher = more potent)
1 | TAGAGGAAGCCACATCTTGGTT | -1.31
2 | TACCTTGAACTTGATCTCCTGA | 0.355
3 | TAGTTCTCTTCCTGGTTCGGTA | -0.765
4 | TTCCACATCGATCACGTACTTG | -0.479
5 | TAGCCTAGCACCTTCTCGTAGT | -0.174
6 | TTCTCATAGTCAACAGCTGGGC | -0.883
7 | TTCCACGTAGCCTAGCACCTTC | -0.0469
8 | TTGAGCTTCTCCACGTGCTGGA | 0.441

Molecular target: STARD13
Assay: as above
Settings: shRNA

Row | Sequence | sensor-assay potency score (higher = more potent)
9 | TGACCTTTCAGGTCTATCCTGC | 0.102
10 | TTGCTGAATACTTTGAGGCAGG | -0.948
11 | TATTTCTTCTGTATGACTCGTG | 0.941
12 | TTGTAGTCTGATCAAATCGCAA | -1.15
13 | TTGAATTTTAGTCACTAGCTGA | -0.1
14 | TTGTCATAGATACTGACTCGGC | -0.87
15 | ATGAACTTTGGAACTGACCATG | -1.26
16 | TATAACTGAGCGTATTGCGGGA | -0.462
17 | TTGTTCAACGTATTTAGTCGTC | -0.155
18 | TAGTCGGGAACTTTCATCCTCT | 0.0488
19 | TTTGTAGTCGGGAACTTTCATC | -0.697
20 | TTAGTCGTCTGCAAAGAGGTTC | -0.341

Molecular target: STARD3NL
Assay: as above
Settings: shRNA

Row | Sequence | sensor-assay potency score (higher = more potent)
21 | TTCAACTTTACTGTCGACAGGG | 0.68
22 | TTTGCTAGTAAAAAGGCACTGG | 0.563
23 | TGAAGCATCCTGAACTATCAGG | -0.809
24 | TTGATTAGGAATACAGCACAAG | -0.839
25 | TTTAAATCGAAAAACTGCCAGA | -0.348
26 | TACTTCAATATATTAAGTCTTT | -0.927
27 | TTTAACTCTATTATCCACAGTA | 0.804
28 | TTTCTTCTTCTGCTTCTTGAGG | -0.759
29 | TTAGCTGTTCAATAAAGCCAGC | -0.902
30 | TTGAAATCCAGGAACCACGTCT | 0.74
31 | TATTACAATAAATAAATCTTTA | -1.13
32 | TAAATAAATCTTTATTAGCTGT | -0.476

Molecular target: STARD3
Assay: as above
Settings: shRNA

Row | Sequence | sensor-assay potency score (higher = more potent)
33 | TTGACAATGAGGAATGCACTGG | 0.205
34 | TGTGTTGGTATTCAGTTCGATG | -1.58
35 | TTCCACTCGCTGCAGGATCTGG | -1.17
36 | TTGTTCCACAGCACCATCCTCT | -0.73
37 | TTCATTATTCTTCTCAAACTTC | -0.376
38 | TTCAGGATAAACGTCTTGCCGT | -0.566
39 | TGTCTTGTTCCACAGCACCATC | -1.77
40 | TTCCACAGCACCATCCTCTCGG | 0.506
